Several values for one entry are separate records, joined by “and”; a condition that tells them apart may be missing. Equal entries are not always repeated. Hit rate of the full screen: of about 5,500 compounds, about 2,000 (36%) were called active. Another 18% or so got no clear call; they are omitted. Cut-off read from the data, not from the text of the source: active = normalized growth mostly below about 0.91 (no sharp cut-off); inconclusive = no clear call, values can overlap the other calls; inactive = mostly above about 0.92. The list shows a part of the results.
Assay: chemical genetic growth profiling, strain panel (AID 1159580);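 note: tested at 20 µM; growth read once vehicle control cultures reached saturation at 30 °C; 1 = growth at the plate median or of vehicle wells; lower values mean less growth of the strain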
Conditions: S. cerevisiae deletion strains, growth OD

Measured: normalized growth

COC1=C[C@@H]2[C@@H]3Cc4ccc(OC)c(O)c4[C@]2(CCN3C)CC1=O
inactive: locus YAL013W, strain DEP1, hits give low values 0.985 | locus YAL021C, strain ccr4, hits give low values 1.01 | locus YAL026C, strain drs2, hits give low values 1 | locus YAL030W, strain snc1, hits give low values 1 | locus YBL061C, strain skt5, hits give low values 1.01 | locus YBR009C, strain hhf1, hits give low values 1 | locus YBR021W, strain FUR4, hits give low values 1.04 | locus YBR023C, strain chs3, hits give low values 1 | locus YBR171W, strain sec66, hits give low values 0.983 | locus YBR229C, strain ROT2, hits give low values 0.961 | locus YBR231C, strain swc5, hits give low values 0.995 | locus YBR279W, strain paf1, hits give low values 0.991 | locus YCL011C, strain gbp2, hits give low values 1 | locus YCL016C, strain dcc1, hits give low values 0.977 | locus YCL029C, strain bik1, hits give low values 0.967 | locus YCL069W, strain vba3, hits give low values 1.01 | locus YCR088W, strain abp1, hits give low values 0.987 | locus YDL005C, strain med2, hits give low values 0.997 | locus YDL035C, strain GPR1, hits give low values 1 | locus YDL040C, strain nat1, hits give low values 1 | locus YDL074C, strain BRE1, hits give low values 0.952 | locus YDL101C, strain DUN1, hits give low values 0.972 | locus YDL134C, strain PPH21, hits give low values 0.981 | locus YDL185W, strain tfp1, hits give low values 0.929 | locus YDL192W, strain arf1, hits give low values 0.987 | locus YDR001C, strain nth1, hits give low values 1 | locus YDR069C, strain doa4, hits give low values 0.979 | locus YDR101C, strain arx1, hits give low values 1 | locus YDR137W, strain rgp1, hits give low values 0.972 | locus YDR150W, strain NUM1, hits give low values 0.971 | locus YDR159W, strain sac3, hits give low values 0.967 | locus YDR162C, strain NBP2, hits give low values 0.969 | locus YDR195W, strain ref2 0.967 | locus YDR297W, strain sur2, hits give low values 1 | locus YDR318W, strain mcm21, hits give low values 0.995 | locus YDR334W, strain swr1, hits give low values 0.984 | locus YDR335W, strain msn5, hits give low values 0.986 | locus YDR388W, hits give low values 0.984 | locus YDR392W, strain spt3, hits give low values 0.988 | locus YDR502C, strain sam2, hits give low values 0.986 | locus YEL003W, strain gim4, hits give low values 1 | locus YEL037C, strain rad23, hits give low values 0.999 | locus YEL061C, strain CIN8 (second series), hits give low values 0.999 | locus YEL061C, strain CIN8, hits give low values 0.982 | locus YER015W, strain faa2, hits give low values 0.986 | locus YER016W, strain bim1, hits give low values 1 | locus YER110C, hits give low values 0.969 | locus YER111C, strain swi4, hits give low values 1.01 | locus YER155C, strain BEM2 (second series), hits give low values 1.01 | locus YER155C, strain BEM2, hits give low values 1 | locus YER167W, strain BCK2, hits give low values 1 | locus YFR010W, strain ubp6, hits give low values 1.01 | locus YGL078C, strain dbp3, hits give low values 0.971 | locus YGL086W, strain mad1, hits give low values 0.99 | locus YGL167C, strain pmr1, hits give low values 0.986 | locus YGL173C, strain kem1, hits give low values 0.99 | locus YGL227W, strain vid30, hits give low values 1 | locus YGL240W, strain doc1, hits give low values 1 | locus YGL248W, strain PDE1, hits give low values 0.972 | locus YGL253W, strain hxk2, hits give low values 1.01 | locus YGR078C, strain PAC10, hits give low values 0.965 | locus YGR135W, strain pre9, hits give low values 0.959 | locus YGR229C, strain SMI1, hits give low values 0.974 | locus YGR252W, strain gcn5, hits give low values 1 | locus YHR013C, strain ard1, hits give low values 0.962 | locus YHR027C, strain rpn1, hits give low values 0.992 | locus YHR030C, strain SLT2, hits give low values 1 and 1.03 | locus YHR079C, strain IRE1 (second series), hits give low values 0.987 | locus YHR079C, strain IRE1, hits give low values 1.03 | locus YHR094C, strain hxt1, hits give low values 0.978 | locus YHR129C, strain ARP1, hits give low values 0.996 | locus YHR142W, strain chs7, hits give low values 0.999 | locus YHR200W, strain rpn10, hits give low values 0.975 | locus YIL066C, strain RNR3, hits give low values 0.972 | locus YIL073C, strain SPO22, hits give low values 1.03 | locus YIL125W, strain kgd1, hits give low values 0.968 | locus YIR030C, strain dcg1, hits give low values 0.989 | locus YJL092W, strain hpr5, hits give low values 0.997 | locus YJL095W, strain BCK1 (second series), hits give low values 1 | locus YJL095W, strain BCK1, hits give low values 0.963 and 1.03 | locus YJL115W, strain asf1, hits give low values 1.01 | locus YJL129C, strain trk1, hits give low values 0.977 | locus YJL134W, strain LCB3, hits give low values 0.989 | locus YJL154C, strain vps35, hits give low values 0.988 | locus YJL164C, strain tpk1, hits give low values 0.997 | locus YJL166W, strain qcr8, hits give low values 1 | locus YJL168C, strain set2, hits give low values 0.982 | locus YJL187C, strain SWE1 (second series), hits give low values 0.958 | locus YJR043C, strain POL32, hits give low values 1.03 | locus YJR066W, strain TOR1, hits give low values 0.97

— PubChem BioAssay AID1159580 (chemical genetic matrix, 2015)
